Values joined by “and” are separate entries in the source; they are usually repeats but may differ in a detail not shown here. Identical values can stand only once. The panel holds about 83,000 compounds, 20% with a hit somewhere; the sample as a whole holds those more often.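 Interpretation: 100, growth as untreated; towards 0, rising growth inhibition; 0, no net growth; 0 to -100, cell death. Compounds scoring below 10 were considered active.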 Values without a mark were called inactive. Active and inactive are the calls of the source.
Test system: MDA-MB-468 breast
Assay: NCI-60 one-dose screen, 48 h (100 = growth as untreated, 0 = no growth, -100 = all killed)
Conditions: 10 µM unless noted

SMILES	growth
O=C(NCCCO)c1cc(Cl)ccc1O	-12.2% (active)
N#C/C(C(=O)c1ccccc1)=C1/C(=O)Nc2ccc(Br)cc21	102%
Cc1cc(N(CCCNc2ccnc3cc(Cl)ccc23)Cc2ccc3c(c2)OCO3)nc(N2CCCCC2)n1	-45.2% (active)
COc1ccc(-c2cc(C(=O)N3N=C(c4ccc(N)cc4)CC3c3ccc(Cl)cc3)c3ccccc3n2)cc1 (centres undefined)	18.4%
COc1ccc(-c2csc(NC(=O)c3cc(O)c(O)c(O)c3)n2)cc1	78.6%
Cn1cc(-c2csc(-c3cn(C(=O)OC(C)(C)C)c4ccc(Br)cc34)n2)c2ccnc(Cl)c21	5.4% (active)
S=C(SSC(=S)N1CCOCC1)N1CCOCC1	106%
Cc1ccc(N)cc1S(=O)(=O)O	127% and 110%
C[C@H]1[C@H](C)CC[C@]2(C(=O)NCC#CCN3CCN(C)CC3)CC[C@]3(C)C(=CC[C@@H]4[C@@]5(C)Cc6c([nH]c7ccccc67)C(C)(C)[C@@H]5CC[C@]43C)[C@H]12	90.1%
O=C1OC(c2ccc(F)cc2)CC1CN1CCOCC1 (centres undefined)	95.8%
CN(C)CCOc1nc2c3cccnc3cc(-c3cccc(Cl)c3)c2c2ncccc12	2.18% (active)
O=C(N/N=C/c1ccc2c(c1)OCO2)c1cnn2c1NC(c1ccccc1)C2 (centres undefined)	22.4%
O=C(Nc1cc(Cl)ccc1O)c1ccc(Nc2ccnc(C(F)(F)F)c2)cc1	58.7%
O=C(Nc1ccccc1)Oc1c(Cl)c(Cl)c(Cl)c(Cl)c1Cl	116% and 98.8%

Reference: PubChem BioAssay (NCI)
